According to PubChem BioAssay (Tox21):
Inconclusive results are not listed. A call without a number means that no potency is given here. Unmarked numbers belong to inactive results. The source made the active and inactive calls. Unless noted, the call rests on the fitted dose curve; in most records, active means well fitted curve in the direction sought with a large enough effect in the repeat runs; inconclusive means weak or mixed curves; inactive means no such curve, though single readings can be large; an effect the other way counts as inactive or inconclusive.

Legend:
[1] = qHTS assay to identify aromatase inhibitors - cell viability counter screen (AID 743084);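 further: cells stimulated with testosterone during compound exposure; nearly all actives have a fitted effect of over 55% in size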; further: potency means the concentration at half of the fitted maximal effect
[2] = target: Aryl hydrocarbon receptor (Homo sapiens) (UniProt P35869); assay: qHTS assay to identify small molecule that activate the aryl hydrocarbon receptor (AhR) signaling pathway (AID 743085); further: nearly all actives have a fitted effect of over 15% in size; further: potency means the concentration at half of the fitted maximal effect;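 on activation: HG2L7.5c1 human HepG2 liver cells with stably integrated DRE-driven firefly reporter; series mostly up to about 70 µM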
Procedure, shortened: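 Cell line HG2L7.5c1 (human hepatoma, 20× DRE-luc). Plated, 5 h 37C, compound/DMSO added, 24 h 37C. CellTiter-Fluor 30 min 37C → fluorescence; then ONE-Glo 30 min RT → luminescence.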

[3] = qHTS assay to identify small molecule that activate the aryl hydrocarbon receptor (AhR) signaling pathway - cell viability counter screen (AID 743086); further: nearly all actives have a fitted effect of over 45% in size; further: potency means the concentration at half of the fitted maximal effect
Procedure, shortened: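 HepG2-AhR-luc (HG2L7.5c1) cells, 4000/well, treated 24 h at 37 C with compound; viability measured as CellTiter-Fluor fluorescence after 30 min in the same wells as the luciferase read.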

[4] = qHTS assay to identify small molecule phospholipidosis (PLD) inducers (AID 1259344; active means well fitted curve in the direction sought with a large enough effect; an effect the other way counts as inactive or inconclusive)
Procedure, shortened: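 Read-out is LipidTOX Red fluorescence (ex 595/em 615) imaged in HepG2 cells after 24 h compound exposure at 37 C, with Hoechst nuclear counterstain (ex 352/em 461) allowing per-cell normalisation.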

[5] = target: Nuclear receptor subfamily 1 group I member 2 (Homo sapiens) (UniProt O75469); assay: CYP3A4 induction through human pregnane X receptor (PXR) by small molecules, qHTS assay (AID 1346984); further: nearly all actives have a fitted effect of over 40% in size; further: potency means the concentration at half of the fitted maximal effect
Procedure, shortened: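 After 24 h at 37C with compound, DPX-2 cells (HepG2, co-transfected PXR response element and CYP3A4 promoter-luciferase) got 3uM final P450-Glo Luciferin-IPA for 3 h; One-Glo luminescence followed.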

[6] = target: Nuclear receptor subfamily 1 group I member 2 (Homo sapiens) (UniProt O75469); assay: Human pregnane X receptor (PXR) activation by small molecules, qHTS assay (AID 1346985); further: nearly all actives have a fitted effect of over 40% in size; further: potency means the concentration at half of the fitted maximal effect
Procedure, shortened: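 DPX-2 cells (HepG2 co-transfected with a PXR response element and a CYP3A4-promoter luciferase construct) were seeded at 2,000 per well, rested 5 hr at 37C, then exposed to DMSO-dissolved compounds for 24 hr. Activation was read as luciferase luminescence.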

[7] = target: Peroxisome proliferator-activated receptor gamma (Homo sapiens) (UniProt P37231); assay: qHTS assay to identify small molecule agonists of the peroxisome proliferator-activated receptor gamma (PPARg) signaling pathway (AID 743094; active means well fitted activation curve with a large enough effect in the signal ratio in the repeat runs, not every such curve was filed as active; the % refers to the signal ratio)
Procedure, shortened: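 Fluorescence-based beta-lactamase readout in HEK293H PPARg UAS-bla cells after 17 h compound exposure (37C) and 1 h B/G FRET substrate incubation at room temperature.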

[8] = target: Nuclear receptor subfamily 1 group I member 2 (Rattus norvegicus) (UniProt Q9R1A7); assay: Rat pregnane X receptor (rPXR) activation by small molecules, qHTS assay (AID 1346983); settings: rPXR luciferase reporter cells, One-Glo luminescence, 24 h; max activation: active compounds read high; further: nearly all actives have a fitted effect of over 20% in size
Procedure, shortened: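 Cell-based rPXR activation assay: rPXR cells, 2,000 per well, rested 5hr at 37 C, then exposed to compounds in DMSO for 24 hr at 37 C. Luciferase activity read by One-Glo luminescence after 30 min at room temperature.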

Chain of Peroxisome proliferator-activated receptor gamma (Homo sapiens) (P37231 whole entry, looked up): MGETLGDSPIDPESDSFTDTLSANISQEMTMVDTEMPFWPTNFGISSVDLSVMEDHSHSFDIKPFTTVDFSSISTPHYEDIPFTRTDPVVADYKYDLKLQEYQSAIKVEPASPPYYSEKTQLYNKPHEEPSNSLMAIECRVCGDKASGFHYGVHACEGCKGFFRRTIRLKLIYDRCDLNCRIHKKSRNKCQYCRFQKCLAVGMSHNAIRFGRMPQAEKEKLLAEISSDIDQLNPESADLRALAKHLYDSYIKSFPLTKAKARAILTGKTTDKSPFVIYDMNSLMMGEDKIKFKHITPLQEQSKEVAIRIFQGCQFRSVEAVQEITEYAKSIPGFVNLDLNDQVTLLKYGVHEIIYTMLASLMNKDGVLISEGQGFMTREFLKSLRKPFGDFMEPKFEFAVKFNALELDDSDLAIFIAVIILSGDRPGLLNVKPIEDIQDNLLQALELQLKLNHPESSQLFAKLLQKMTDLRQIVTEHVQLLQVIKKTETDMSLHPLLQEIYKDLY
Chain of Nuclear receptor subfamily 1 group I member 2 (Rattus norvegicus) (Q9R1A7 whole entry, looked up): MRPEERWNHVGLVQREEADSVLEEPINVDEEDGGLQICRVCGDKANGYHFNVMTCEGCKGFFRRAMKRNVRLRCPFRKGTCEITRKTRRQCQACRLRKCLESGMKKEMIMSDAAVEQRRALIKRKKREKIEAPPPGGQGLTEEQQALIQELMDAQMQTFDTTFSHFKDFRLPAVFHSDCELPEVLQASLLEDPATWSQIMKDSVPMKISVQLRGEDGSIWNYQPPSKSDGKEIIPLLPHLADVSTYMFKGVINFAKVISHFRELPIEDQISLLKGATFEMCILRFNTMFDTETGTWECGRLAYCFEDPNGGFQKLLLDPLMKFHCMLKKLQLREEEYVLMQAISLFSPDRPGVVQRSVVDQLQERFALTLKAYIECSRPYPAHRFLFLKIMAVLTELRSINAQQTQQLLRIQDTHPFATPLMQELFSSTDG
Chain of Aryl hydrocarbon receptor (Homo sapiens) (P35869 whole entry, looked up): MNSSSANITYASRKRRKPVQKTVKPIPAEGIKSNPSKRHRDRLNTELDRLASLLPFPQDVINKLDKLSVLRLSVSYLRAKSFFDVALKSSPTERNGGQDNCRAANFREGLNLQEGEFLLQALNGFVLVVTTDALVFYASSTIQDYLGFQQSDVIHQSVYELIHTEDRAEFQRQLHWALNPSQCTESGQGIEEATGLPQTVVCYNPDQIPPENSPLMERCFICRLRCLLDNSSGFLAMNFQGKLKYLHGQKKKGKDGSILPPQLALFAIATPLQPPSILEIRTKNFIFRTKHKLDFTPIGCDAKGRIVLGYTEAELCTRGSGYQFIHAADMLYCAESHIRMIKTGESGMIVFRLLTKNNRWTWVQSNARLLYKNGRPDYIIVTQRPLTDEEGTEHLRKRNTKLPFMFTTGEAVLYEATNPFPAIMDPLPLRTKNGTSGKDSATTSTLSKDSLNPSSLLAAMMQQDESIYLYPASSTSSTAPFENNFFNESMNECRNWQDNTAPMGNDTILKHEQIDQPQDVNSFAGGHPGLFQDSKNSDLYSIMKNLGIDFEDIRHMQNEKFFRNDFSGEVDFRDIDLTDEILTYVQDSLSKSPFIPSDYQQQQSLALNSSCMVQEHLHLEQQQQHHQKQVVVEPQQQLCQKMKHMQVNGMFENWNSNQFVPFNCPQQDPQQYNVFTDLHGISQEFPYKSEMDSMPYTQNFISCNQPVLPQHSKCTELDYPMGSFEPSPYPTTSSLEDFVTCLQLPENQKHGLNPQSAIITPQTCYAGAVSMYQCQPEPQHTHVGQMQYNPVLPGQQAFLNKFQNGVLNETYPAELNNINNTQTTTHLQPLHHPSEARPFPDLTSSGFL

| Compound | Potency [1] | Potency [2] | Potency [3] | Potency [4] | Potency [5] | Potency [6] | Potency [7] | max activation [8] [%] |
| --- | --- | --- | --- | --- | --- | --- | --- | --- |
| N#CC(c1ccc(Cl)cc1)c1c(Cl)cc(-n2ncc(=O)[nH]c2=O)cc1Cl (configuration not stated) | inactive | inactive | inactive | inactive | inactive | inactive |  |  |
| CC[N+](C)(C)Cc1ccccc1Br | inactive | inactive | inactive | inactive |  |  | inactive | -1.23 |
| O=C(O)C1=C(CSc2nnnn2CS(=O)(=O)O)CS[C@@H]2[C@H](NC(=O)[C@H](O)c3ccccc3)C(=O)N12 | inactive | inactive | inactive | inactive | inactive | inactive | inactive |  |
| CO/N=C(\C(=O)N[C@@H]1C(=O)N2C(C(=O)O)=C(CSC(=O)c3ccco3)CS[C@H]12)c1csc(N)n1 | inactive | inactive | inactive | inactive | inactive | inactive | inactive |  |
| CCC(Oc1ccccc1)C(=O)N[C@@H]1C(=O)N2[C@@H]1SC(C)(C)[C@@H]2C(=O)O (some centres not stated) | inactive | inactive | inactive | inactive | inactive | inactive | inactive |  |
| O=C(O)CN(CC(=O)O)CC1=CC2C(=CC1=O)Oc1cc(O)c(CN(CC(=O)O)CC(=O)O)cc1C21OC(=O)c2ccccc21 (configuration not stated) |  |  |  | inactive | inactive | inactive |  |  |
| N[C@H](CC(=O)O)C(=O)O | inactive | inactive | inactive | inactive |  |  |  | 2.19 |
| NS(=O)(=O)c1cc2c(cc1Cl)NC(Cc1ccccc1)NS2(=O)=O (configuration not stated) | inactive | inactive | inactive | inactive | inactive | inactive | inactive |  |
| CN1C(=O)CN2CCc3ccccc3C2c2cc(Cl)ccc21 (configuration not stated) | inactive | 4.73 µM (active) | inactive | inactive | 3.16 µM (active) | 22.4 µM (active) | inactive |  |
| CC(=O)[C@@]1(O)CC[C@H]2[C@@H]3C=C(Cl)C4=CC(=O)[C@@H]5C[C@@H]5[C@]4(C)[C@H]3CC[C@@]21C | inactive | inactive | inactive | inactive | inactive | inactive | inactive |  |
| C[C@]12CCC(=O)C=C1CC[C@@H]1[C@@H]2[C@@H](O)C[C@@]2(C)[C@H]1CC[C@]2(O)C(=O)COP(=O)(O)O | inactive |  | inactive | inactive |  |  | inactive | 11.6 |
| COCC(=O)Nc1cc(Sc2ccccc2)ccc1N=C(NC(=O)OC)NC(=O)OC | inactive |  | inactive | inactive |  | inactive | inactive | 86.6 |
| CCCCCCOc1ccc(C(=N)N(CCCC)CCCC)c2ccccc12 | 16.8 µM (active) |  | 18.8 µM (active) | inactive |  |  |  | -20.9 |
| COc1ccc2c(=O)c(C)c(-c3ccccc3)oc2c1CN(C)C | inactive | 11.9 µM (active) | inactive | inactive |  |  | inactive | -1.96 |
| CC(=O)N=c1sc(S(N)(=O)=O)nn1C | inactive | inactive | inactive | inactive | inactive | inactive | inactive |  |
| CCSc1ccc2c(c1)N(CCCN1CCN(C)CC1)c1ccccc1S2 | inactive |  | inactive | inactive |  | inactive | inactive | -0.528 |
| CN1CCC(OC(=O)C(Oc2ccc(Cl)cc2)Oc2ccc(Cl)cc2)CC1 | inactive | inactive | inactive | inactive | inactive | inactive | inactive |  |
| CCc1ccc(S(=O)(=O)O)cc1 | inactive | 11.9 µM (active) | inactive | inactive |  | inactive | inactive | -0.665 |
| CCOC(=O)Oc1c(OC)cc(C(=O)O[C@@H]2C[C@@H]3CN4CCc5c([nH]c6cc(OC)ccc56)[C@H]4C[C@@H]3[C@H](C(=O)OC)[C@H]2OC)cc1OC |  |  | inactive | inactive |  |  |  | -0.121 |
| O=C(O)COc1ccc(CCNS(=O)(=O)c2ccccc2)s1 | inactive | inactive | inactive | inactive | inactive | inactive | inactive |  |
| COc1ccc(C[C@H](C)NC[C@@H](O)c2ccc(O)c(NC=O)c2)cc1 | inactive | inactive | inactive | inactive | inactive | inactive | inactive |  |
